In the library only some 1.3% were active in any assay of this set; here they are far more common.
RXFP1 ag: activates the human relaxin receptor RXFP1; HEK293T-RXFP1 cAMP TR-FRET, 30 min; response scale: percent of porcine relaxin response, buffer zero; Potency, µM (doses to about 57.5 µM), without a hit: top-dose activation, hits mostly activators; 370,000 compounds, 0.3% hits; active = well fitted activation curve with a large enough effect; inconclusive = small, poorly fitted or top-dose-only effect; note: potency is the fitted concentration of half-maximal effect; % is set by controls: 0 for no effect and ±100 for the full control effect; nearly all actives have a fitted effect of over 60% in size
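HEK293T cells stably expressing RXFP1 were pretreated with the PDE4 inhibitor Ro 20174, exposed to compounds for 30 min at 37C, lysed, and cAMP was read by TR-FRET. Data normalized to buffer (basal) and 29 nM porcine relaxin (100%).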
Akt phos inh: blocks phosphorylation of Akt. Neuro2A IGF-stimulated pAkt S473 HTRF, 20 min; hits give low values. activity change, % for hits at 50 µM. 360,000 compounds, 0.32% hits. AID 651550; in the data active = activity change below about -80%; inconclusive = mostly about -51% to -80%; note: % is set by controls: 0 for no effect and ±100 for the full control effect
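Neuro2A cells in DMEM with 0.5% FBS, overnight at 37 deg C, given compound at single 50 µM final, then IGF (6 nM final) for 20 min at 37 deg C. Lysed; phospho-Akt Ser473 by HTRF after 24 h, 665/615 ratio.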
gsp antagonist: antagonists of gsp mutant (McCune-Albright syndrome); gsp-mutant cells, cAMP HTRF, 30 min; Potency, µM (doses to about 76.9 µM), inactives show top-dose activity change, negative = inhibition, usual class: inhibitors; 340,000 compounds, 0.4% hits; calls by dose curve; cell line not stated here;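 note: intracellular cAMP measured with PDE inhibitor Ro 20-1724 present during compound exposure; potency is the fitted concentration of half-maximal effect; % is set by controls: 0 for no effect and ±100 for the full control effect; nearly all actives have a fitted effect of over 65% in size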
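HTRF cAMP read-out (cAMP-d2 plus anti-cAMP antibody-K in lysis buffer, 30 min RT). Before lysis, cells are exposed to compounds with […] for 30 min at 37C in DPBS containing Ca/Mg, BSA and Tween 20.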
gsp ag: agonists of gsp mutant (McCune-Albright syndrome). gsp mutant cells, cAMP HTRF, 30 min. Potency, µM (series often up to 76.9 µM), inactives show at the highest dose activation (cAMP increase), actives largely listed as activators. 340,000 compounds, 0.13% hits; active = well fitted activation curve with a large enough effect; inconclusive = small, poorly fitted or top-dose-only effect, or another doubt; inactive = no such curve, though single readings can be large or run the other way; cell line not stated here;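 note: phosphodiesterase inhibitor Ro 20-1724 added with compounds to block cAMP breakdown; potency is the fitted concentration of half-maximal effect; nearly all actives have a fitted effect of over 60% in size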
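Cells stably selected in G418 were plated at 2000/well, grown 16-24 hr, then given compounds in DMSO with the PDE inhibitor […] (300 uM solution added) for 30 min at 37C; cAMP was read by HTRF.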
TSHR antag: antagonists of human thyroid stimulating hormone receptor; P16473; TSHR-expressing cells, TSH-stimulated cAMP HTRF, 2 h; hits give low values; activity change, negative = inhibition, % at 11.5 µM; 330,000 compounds, 0.2% hits;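 active = activity change below a set negative limit, meaning inhibition stronger than a set level, cut at about -70% in these data; inconclusive = activity change between two set negative limits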; note: % is set by controls: 0 for no effect and ±100 for the full control effect
Target sequence (P16473 whole entry, looked up): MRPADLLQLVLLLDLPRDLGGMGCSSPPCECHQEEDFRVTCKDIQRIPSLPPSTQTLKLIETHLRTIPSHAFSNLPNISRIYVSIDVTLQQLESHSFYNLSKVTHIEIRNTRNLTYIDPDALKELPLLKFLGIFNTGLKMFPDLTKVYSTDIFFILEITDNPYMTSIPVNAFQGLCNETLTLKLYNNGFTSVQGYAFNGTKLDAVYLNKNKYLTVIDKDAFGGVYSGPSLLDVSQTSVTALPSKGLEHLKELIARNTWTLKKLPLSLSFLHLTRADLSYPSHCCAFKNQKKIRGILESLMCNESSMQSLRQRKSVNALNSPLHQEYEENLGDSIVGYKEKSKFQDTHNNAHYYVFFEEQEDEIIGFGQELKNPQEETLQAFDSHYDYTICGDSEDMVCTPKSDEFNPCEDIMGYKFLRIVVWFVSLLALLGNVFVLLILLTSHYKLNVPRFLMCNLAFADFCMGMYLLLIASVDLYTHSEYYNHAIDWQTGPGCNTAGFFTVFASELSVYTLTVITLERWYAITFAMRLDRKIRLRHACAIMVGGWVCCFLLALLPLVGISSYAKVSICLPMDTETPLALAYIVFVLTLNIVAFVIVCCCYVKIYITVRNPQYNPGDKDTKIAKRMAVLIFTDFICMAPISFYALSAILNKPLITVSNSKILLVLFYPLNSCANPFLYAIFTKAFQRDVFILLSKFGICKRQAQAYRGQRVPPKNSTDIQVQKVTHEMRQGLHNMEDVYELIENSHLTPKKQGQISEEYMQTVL
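Inhibition of cAMP made by TSHR-expressing cells under TSH stimulation (4nM final, EC80; 2 h, 37 deg C) is quantified with a one-step lysis HTRF kit, anti-cAMP cryptate versus cAMP-d2.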
RXFP1 antagonist: blocks the human relaxin receptor RXFP1. HEK293-RXFP1, relaxin-stimulated cAMP HTRF, 30 min; hits give low values. activity change, negative = inhibition, % at 57.5 µM. Q9HBX9. 350,000 compounds, 0.59% hits;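 active = activity change of -60% or lower, but not beyond a set lower limit; inconclusive = change between -60% and -40%, or beyond the set limit; inactive = change above -40%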; note: % is set by controls: 0 for no effect and ±100 for the full control effect
Numbers without * were called inactive; i = inactive; ? = inconclusive; . = no result shown; ! = not confirmed by another sample; [ ] = another dose, or the depositor's remark.

SMILES	RXFP1 ag	Akt phos inh	gsp antagonist	gsp ag	TSHR antag	RXFP1 antagonist
CC(=O)Oc1ccc(/C=N\NC(=O)c2cc3c(ccc4ccccc43)o2)cc1	4%	i	11µM*	28%	-17	-1
COCCNC(=O)c1cc(C)ccc1C	3%	i	8%	30%[15.4 µM]	1	-6
Cc1ccc(N(Cc2cc(=O)[nH]c3ccccc23)C(=O)c2ccco2)cc1	0%	-119%*	-3%	20%	-3	6
S=c1[nH]nc(-c2cccs2)n1/N=C/c1cn(-c2ccccc2)nc1-c1cccs1	2%	i	?	-3%[15.4 µM]	-6	-83*
O=C(Nc1ccc(F)c(F)c1)c1ccc(-n2cncn2)c([N+](=O)[O-])c1	1%	i	4%	-27%	-20	-10
CC(C)(C)SCCNC(=O)CN1C(=O)c2cccc3cccc1c23	13%	i	-1%	3%	-6	9
O=C1c2ccccc2-c2onc3c(N4CCN(CCO)CC4)cc(N4CCN(C(=O)c5ccco5)CC4)c1c23	2%	i	18µM*	-13%[15.4 µM]	-9	-32
CC(C)(C)OCC1CO1 (stereo unspecified)	-1%	i	-2%	.	-25	.
Cc1ccc2[nH]c(=O)c(CN(CCCN(C)C)C(=O)Nc3ccc(F)cc3)cc2c1	0%	i	7.1µM*	-8%[15.4 µM]	-4	-2
Cc1cc(COc2ccccc2OCCN2CCN(C)CC2)no1	0%	-104%*	-1%	-30%	-2	-9
Cc1cc(OC(C)C(=O)N(Cc2ccco2)Cc2ccccc2F)cc(C)c1Cl (stereo unspecified)	-6%	.	.	.	.	-72*
CN1C2CCC1/C(=C\c1ccc(F)cc1)C(=O)/C2=C/c1ccc(F)cc1	1%	i	-2%	0%	3	.
Cc1noc(C)c1S(=O)(=O)N(CC(=O)NC(C)c1ccccc1)c1ccc(C(C)C)cc1 (stereo unspecified)	0%	i	-6%	?	-7	-22
c1ccc2c(c1)[nH]c1c(NCC3CCCO3)ncnc12 (stereo unspecified)	1%	i	35µM*	-1%	-10	-5
NS(=O)(=O)c1ccc(CCn2c(=S)[nH]c3ccccc3c2=O)cc1	0%	i	0%	-23%[15.4 µM]	4	-64*
COc1ccc(C2C(C(=O)Nc3cccc(C)n3)c3ccccc3C(=O)N2C)cc1 (stereo unspecified)	-1%	-110%*	-20%	-37%	-3	11
ClC(Cl)(c1nnnn1-c1ccccc1)c1nnnn1-c1ccccc1	1%	i	?	-5%	-6	-91*
Cc1ccccc1NC(=O)c1sc2nc3n(c(=O)c2c1C)CCC3	-4%	.	.	.	.	-16
CCn1c(C)cc(/C=C2/NC(=O)N(Cc3ccccc3F)C2=O)c1C	0%	i	-14%	?	-3	1
CCOc1cc(/C=C2\SC(=O)N(c3ccc(O)cc3)C2=O)ccc1O	-2%	i	32µM*	10%	-9	-18
COc1ccc(N2CCN(C(=O)c3cccc(NC(=O)c4nsc5ccccc45)c3)CC2)cc1	1%	.	.	.	.	-5
CS(=O)(=O)N(CCc1ccccc1)CC(=O)Nc1ccc2c(c1)OCO2	0%	-105%*	-15%	4%	.	-10
O=[N+]([O-])c1cc(-c2nc3nc4ccccc4nc3n2CCc2ccccc2)cc([N+](=O)[O-])c1	-2%	i	35µM*	-1%[15.4 µM]	4	-8
CCN(Cc1ccccc1)S(=O)(=O)c1ccc2c(c1)NC(=O)CS2	3%	.	2%	?	0	-72*
O=C(CCC(=O)Nc1ccc(Cl)cc1)N/N=C/c1ccc2c(c1)OCO2	5%	i	3%	14%	-72*	-11
SMILES	RXFP1 ag	Akt phos inh	gsp antagonist	gsp ag	TSHR antag	RXFP1 antagonist
O=C(/C=C/c1cccc2ccccc12)c1ccncc1	1%	i	7%	-34%	-15	-71*
CCOC(=O)c1cc(-c2ccc(OC)cc2)nn1-c1ccc(C(=O)O)cc1	-4%	i	35µM*	-3%	-8	-8
CCOc1ccc(CC(=O)NCCc2csc(-c3ccc(Cl)cc3)n2)cc1	4%	.	.	.	.	-8
CCc1cc2c(N3CCN(c4ccccc4)CC3)ncnc2s1	4%	i	50µM*	-35%	-33	-23
O=C(NCC(c1cccs1)N1CCOCC1)c1ccc(Cl)nc1 (stereo unspecified)	0%	i	0%	-4%	5	-1
O=C(O)CCCNc1cc(N2CCN(C(=O)c3ccco3)CC2)c2noc3c2c1C(=O)c1ccccc1-3	-8%	i	?	-48%	-38	-65*
C=CCSc1nnc2c(n1)OC(c1c(C)[nH]n(-c3ccccc3)c1=O)Nc1ccccc1-2 (stereo unspecified)	-1%	i	25µM*	9%	-11	8
C(=N\N1CCN(Cc2cccc3ccccc23)CC1)/c1cccnc1	0%	i	-1%	?	-82*	1
COc1ccc(C(NC(=O)c2c(F)c(F)c(F)c(F)c2F)c2ccccc2)cc1 (stereo unspecified)	-2%	i	32µM*	-38%	?	?
CC(C)(C)NC(=O)CSc1nncn1NCc1c(Cl)cccc1Cl	2%	i	-5%	-21%	10	-1
Fc1ccccc1N1CCN(c2nc(-c3cccs3)nc3ccccc23)CC1	1%	i	8%	-4%[15.4 µM]	-32	-17
COc1ccc(NC(=O)c2ccc(-n3cncn3)c([N+](=O)[O-])c2)cc1	4%	i	-7%	-12%	-9	15
CCCCCC(=O)N(Cc1ccccc1)c1c(N)n(CCOC)c(=O)[nH]c1=O	.	i	-2%	-27%	.	-7
O=C1c2ccccc2C(=O)N1CNc1ccccc1	2%	-123%*	-6%	0%	2	3
CC(=O)Nc1ccc(OCc2cccc([N+](=O)[O-])c2)cc1	3%	i	1%	11%[15.4 µM]	1	16
Cc1cccc(OCC(O)CN2C(C)(C)CC(O)CC2(C)C)c1 (stereo unspecified)	1%	i	13%	-5%	.	-2
COc1ccc(C(=O)NCc2ccncc2)cc1S(=O)(=O)N1CCOCC1	-1%	i	4%	17%	16	-11
CC(C)c1nnc(NC(=O)c2nc(S(=O)(=O)Cc3ccccc3)ncc2Cl)s1	-1%	i	25µM*	-3%[15.4 µM]	?	-72*!
CCCN(C(=O)c1ccc2c(SCC(=O)O)c3c(nc2c1)CCC3)c1cccc(C)c1	-2%	i	-4%	20%	-9	-15
O=c1cc(-c2ccccc2)nc2nc(SCc3ccccc3)[nH]n12	1%	i	25µM*	-17%	-9	-3
